The record followed here is ChEMBL document CHEMBL1961873, “Compounds: GSK PKIS; Assays: Nanosyn kinase panel” (2012).

For assay [1], the target named is Mitogen-activated protein kinase 3 (Homo sapiens) (UniProt P27361). The following applies: at 1 µM.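 Further: values are mean percent inhibition of MAPK3.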
Assay [2] concerns the target SRSF protein kinase 3 (Homo sapiens) (UniProt Q9UPE1). Conditions: at 0.1 µM.
Assay [3] has the same target. The following applies: at 1 µM.
For assay [4], the target named is Mitogen-activated protein kinase 14 (Homo sapiens) (UniProt Q16539). Conditions: at 0.1 µM.
Chain of Mitogen-activated protein kinase 14 (Homo sapiens) (Q16539 whole entry): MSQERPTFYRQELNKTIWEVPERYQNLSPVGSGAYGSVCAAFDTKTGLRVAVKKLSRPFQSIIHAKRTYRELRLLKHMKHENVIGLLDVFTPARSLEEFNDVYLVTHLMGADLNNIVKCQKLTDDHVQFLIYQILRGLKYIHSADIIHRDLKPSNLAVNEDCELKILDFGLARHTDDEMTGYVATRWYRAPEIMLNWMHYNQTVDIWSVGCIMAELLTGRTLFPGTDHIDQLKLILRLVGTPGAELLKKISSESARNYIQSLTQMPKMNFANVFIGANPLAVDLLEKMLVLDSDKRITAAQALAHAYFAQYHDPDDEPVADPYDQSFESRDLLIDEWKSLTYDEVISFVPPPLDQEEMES
Assay [5] shares this target. The following applies: at 1 µM.
Assay [6] has as its target Mitogen-activated protein kinase 11 (Homo sapiens) (UniProt Q15759). Conditions: at 0.1 µM.
Assay [7] shares this target. Conditions: at 1 µM.
The target in assay [8] is T1, Mitogen-activated protein kinase 13 (Homo sapiens) (UniProt O15264).
T1 sequence (whole entry): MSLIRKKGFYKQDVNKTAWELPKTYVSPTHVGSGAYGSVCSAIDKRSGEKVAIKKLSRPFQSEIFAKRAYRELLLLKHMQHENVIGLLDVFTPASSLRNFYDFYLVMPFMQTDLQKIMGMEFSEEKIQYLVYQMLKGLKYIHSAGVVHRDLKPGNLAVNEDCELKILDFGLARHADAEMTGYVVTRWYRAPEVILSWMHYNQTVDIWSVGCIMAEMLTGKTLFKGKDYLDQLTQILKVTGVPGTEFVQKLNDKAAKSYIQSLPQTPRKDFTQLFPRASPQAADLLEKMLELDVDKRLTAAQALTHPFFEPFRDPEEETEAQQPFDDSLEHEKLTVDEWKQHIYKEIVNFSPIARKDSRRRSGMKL
Conditions: at 0.1 µM.

Assay [9] concerns the target T1, Mitogen-activated protein kinase 13 (Homo sapiens). The following applies: at 1 µM.
In assay [10] the target is T2, Mitogen-activated protein kinase 12 (Homo sapiens) (UniProt P53778).
T2 sequence (whole entry): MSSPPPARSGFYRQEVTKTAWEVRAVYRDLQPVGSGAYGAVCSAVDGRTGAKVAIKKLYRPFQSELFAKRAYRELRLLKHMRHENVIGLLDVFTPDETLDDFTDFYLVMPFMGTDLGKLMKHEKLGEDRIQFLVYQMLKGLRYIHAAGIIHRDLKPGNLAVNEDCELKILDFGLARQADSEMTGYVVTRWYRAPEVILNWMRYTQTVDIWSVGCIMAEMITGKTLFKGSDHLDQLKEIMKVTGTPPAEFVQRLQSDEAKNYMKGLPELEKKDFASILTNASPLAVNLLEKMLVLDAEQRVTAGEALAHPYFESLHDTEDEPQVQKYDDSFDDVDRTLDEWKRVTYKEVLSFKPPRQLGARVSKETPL
Conditions: at 0.1 µM.

The target in assay [11] is T2, Mitogen-activated protein kinase 12 (Homo sapiens). The following applies: at 1 µM.
Assay [12] concerns the target SRSF protein kinase 1 (Homo sapiens) (UniProt Q96SB4). The following applies: at 0.1 µM.
The target is the same in assay [13]. Conditions: at 1 µM.
Assay [14] deals with Phosphatidylinositol 4,5-bisphosphate 3-kinase catalytic subunit alpha isoform (Homo sapiens) (UniProt P42336). Conditions: at 0.1 µM.
Chain of Phosphatidylinositol 4,5-bisphosphate 3-kinase catalytic subunit alpha isoform (Homo sapiens) (P42336 whole entry, canonical isoform): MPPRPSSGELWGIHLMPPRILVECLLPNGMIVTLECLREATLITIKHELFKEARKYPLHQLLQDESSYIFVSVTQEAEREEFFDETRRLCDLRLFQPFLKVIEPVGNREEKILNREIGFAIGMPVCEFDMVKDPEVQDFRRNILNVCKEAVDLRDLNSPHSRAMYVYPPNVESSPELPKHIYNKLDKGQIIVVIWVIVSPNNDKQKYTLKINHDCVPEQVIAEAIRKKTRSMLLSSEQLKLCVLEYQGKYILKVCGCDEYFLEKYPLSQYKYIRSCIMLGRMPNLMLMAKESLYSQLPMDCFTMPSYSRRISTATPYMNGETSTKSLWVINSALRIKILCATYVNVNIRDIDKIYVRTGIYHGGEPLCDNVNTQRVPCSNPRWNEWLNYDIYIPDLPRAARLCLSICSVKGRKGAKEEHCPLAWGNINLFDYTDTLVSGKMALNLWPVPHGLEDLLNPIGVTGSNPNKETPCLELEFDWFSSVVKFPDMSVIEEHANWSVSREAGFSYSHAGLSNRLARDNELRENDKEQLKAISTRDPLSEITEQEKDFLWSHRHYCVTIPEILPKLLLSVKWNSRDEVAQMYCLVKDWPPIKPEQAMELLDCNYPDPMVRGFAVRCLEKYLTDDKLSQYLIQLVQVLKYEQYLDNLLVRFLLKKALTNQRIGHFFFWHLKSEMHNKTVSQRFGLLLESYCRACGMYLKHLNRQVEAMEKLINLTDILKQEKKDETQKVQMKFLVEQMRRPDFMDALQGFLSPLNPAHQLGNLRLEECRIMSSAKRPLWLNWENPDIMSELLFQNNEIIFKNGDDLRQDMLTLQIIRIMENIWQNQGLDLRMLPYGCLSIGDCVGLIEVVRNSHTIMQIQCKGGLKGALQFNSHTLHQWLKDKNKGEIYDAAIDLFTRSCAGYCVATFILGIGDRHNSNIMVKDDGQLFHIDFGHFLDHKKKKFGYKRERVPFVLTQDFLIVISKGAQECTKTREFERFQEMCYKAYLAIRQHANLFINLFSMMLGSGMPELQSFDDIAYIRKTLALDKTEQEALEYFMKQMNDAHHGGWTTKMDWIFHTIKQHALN
Assay [15] shares this target. The following applies: at 1 µM.
Assay [16] deals with T3, Phosphatidylinositol 4,5-bisphosphate 3-kinase catalytic subunit delta isoform (Homo sapiens) (UniProt O00329).
T3 sequence (whole entry): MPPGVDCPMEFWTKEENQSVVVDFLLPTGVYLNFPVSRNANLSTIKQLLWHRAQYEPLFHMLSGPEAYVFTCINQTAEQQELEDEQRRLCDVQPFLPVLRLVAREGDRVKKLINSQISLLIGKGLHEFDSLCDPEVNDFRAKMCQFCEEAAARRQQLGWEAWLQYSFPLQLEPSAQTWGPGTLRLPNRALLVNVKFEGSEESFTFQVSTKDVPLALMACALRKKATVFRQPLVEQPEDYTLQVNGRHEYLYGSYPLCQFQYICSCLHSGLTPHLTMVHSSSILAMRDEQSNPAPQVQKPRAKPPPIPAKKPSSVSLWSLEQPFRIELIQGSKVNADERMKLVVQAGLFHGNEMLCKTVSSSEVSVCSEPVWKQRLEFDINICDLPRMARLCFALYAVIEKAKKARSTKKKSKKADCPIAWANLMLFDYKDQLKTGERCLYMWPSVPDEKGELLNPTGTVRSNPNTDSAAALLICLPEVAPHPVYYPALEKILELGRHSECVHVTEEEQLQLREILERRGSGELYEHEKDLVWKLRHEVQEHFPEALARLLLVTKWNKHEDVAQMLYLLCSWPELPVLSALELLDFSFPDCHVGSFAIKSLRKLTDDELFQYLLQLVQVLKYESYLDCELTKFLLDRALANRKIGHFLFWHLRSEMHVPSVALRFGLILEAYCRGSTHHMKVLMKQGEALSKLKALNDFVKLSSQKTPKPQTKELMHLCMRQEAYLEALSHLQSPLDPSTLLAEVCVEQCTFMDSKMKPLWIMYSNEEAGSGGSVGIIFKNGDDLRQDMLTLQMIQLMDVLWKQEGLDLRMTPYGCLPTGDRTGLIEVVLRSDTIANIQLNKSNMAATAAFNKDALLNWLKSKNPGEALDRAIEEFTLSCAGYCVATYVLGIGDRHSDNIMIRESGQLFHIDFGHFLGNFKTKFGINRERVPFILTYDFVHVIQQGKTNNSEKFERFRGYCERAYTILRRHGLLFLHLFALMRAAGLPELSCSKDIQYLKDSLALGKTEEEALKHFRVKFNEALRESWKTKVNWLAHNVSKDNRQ
The following applies: at 0.1 µM.

Assay [17] addresses T3, Phosphatidylinositol 4,5-bisphosphate 3-kinase catalytic subunit delta isoform (Homo sapiens). The following applies: at 1 µM.
For assay [18], the target named is Phosphatidylinositol 4-kinase beta (Homo sapiens) (UniProt Q9UBF8). The following applies: at 0.1 µM.
Chain of Phosphatidylinositol 4-kinase beta (Homo sapiens) (Q9UBF8 2-816 limits assumed): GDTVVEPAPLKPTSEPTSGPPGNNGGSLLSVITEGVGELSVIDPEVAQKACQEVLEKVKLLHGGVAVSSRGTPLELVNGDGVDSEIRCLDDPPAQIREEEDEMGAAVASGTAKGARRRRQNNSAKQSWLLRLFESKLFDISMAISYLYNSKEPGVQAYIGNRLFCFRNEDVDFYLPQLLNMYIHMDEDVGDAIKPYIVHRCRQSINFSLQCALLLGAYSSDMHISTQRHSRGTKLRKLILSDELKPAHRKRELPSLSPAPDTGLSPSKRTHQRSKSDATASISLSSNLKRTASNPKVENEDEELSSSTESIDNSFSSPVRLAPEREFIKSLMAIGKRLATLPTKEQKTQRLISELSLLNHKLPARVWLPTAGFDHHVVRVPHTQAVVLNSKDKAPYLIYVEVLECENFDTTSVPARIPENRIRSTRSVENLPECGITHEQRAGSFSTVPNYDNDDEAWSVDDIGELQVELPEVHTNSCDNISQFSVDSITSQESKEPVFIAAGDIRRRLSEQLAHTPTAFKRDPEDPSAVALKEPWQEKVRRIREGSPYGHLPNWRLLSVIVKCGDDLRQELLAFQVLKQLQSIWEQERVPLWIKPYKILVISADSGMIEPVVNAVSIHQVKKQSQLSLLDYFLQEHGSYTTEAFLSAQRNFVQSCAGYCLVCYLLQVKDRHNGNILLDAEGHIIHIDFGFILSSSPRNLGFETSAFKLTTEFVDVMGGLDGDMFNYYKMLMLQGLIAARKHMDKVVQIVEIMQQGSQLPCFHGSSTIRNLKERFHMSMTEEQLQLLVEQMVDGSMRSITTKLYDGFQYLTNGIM
The target is the same in assay [19]. Conditions: at 1 µM.
Assay [20] addresses Sphingosine kinase 1 (Homo sapiens) (UniProt Q9NYA1). Conditions: at 0.1 µM.

Chain of Sphingosine kinase 1 (Homo sapiens) (Q9NYA1 whole entry): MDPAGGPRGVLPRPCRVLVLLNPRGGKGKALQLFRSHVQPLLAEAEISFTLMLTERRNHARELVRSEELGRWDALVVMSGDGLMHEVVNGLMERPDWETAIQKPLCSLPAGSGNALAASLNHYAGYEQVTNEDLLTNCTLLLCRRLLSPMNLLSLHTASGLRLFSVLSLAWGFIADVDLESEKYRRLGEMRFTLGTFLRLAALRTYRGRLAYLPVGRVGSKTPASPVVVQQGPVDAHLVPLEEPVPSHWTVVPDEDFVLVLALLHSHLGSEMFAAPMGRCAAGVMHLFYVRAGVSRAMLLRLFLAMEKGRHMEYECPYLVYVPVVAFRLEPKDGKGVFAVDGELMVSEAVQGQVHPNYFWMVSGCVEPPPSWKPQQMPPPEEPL
Chain of SRSF protein kinase 3 (Homo sapiens) (Q9UPE1 whole entry): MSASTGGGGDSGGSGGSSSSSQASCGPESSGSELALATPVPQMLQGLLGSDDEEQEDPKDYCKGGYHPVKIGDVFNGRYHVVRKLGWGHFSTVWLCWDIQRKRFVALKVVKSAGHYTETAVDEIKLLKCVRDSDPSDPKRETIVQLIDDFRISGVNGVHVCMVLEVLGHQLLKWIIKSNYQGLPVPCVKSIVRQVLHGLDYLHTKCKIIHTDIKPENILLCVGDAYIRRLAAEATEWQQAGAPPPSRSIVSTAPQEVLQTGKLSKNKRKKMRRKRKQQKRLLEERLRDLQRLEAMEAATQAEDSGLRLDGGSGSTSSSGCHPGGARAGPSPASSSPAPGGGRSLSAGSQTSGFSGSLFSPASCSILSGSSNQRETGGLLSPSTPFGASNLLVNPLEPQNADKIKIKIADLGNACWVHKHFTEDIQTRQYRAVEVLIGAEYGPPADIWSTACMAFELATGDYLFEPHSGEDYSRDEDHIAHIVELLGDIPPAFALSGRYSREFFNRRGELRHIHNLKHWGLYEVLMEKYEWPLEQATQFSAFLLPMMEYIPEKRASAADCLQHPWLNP
Chain of Mitogen-activated protein kinase 3 (Homo sapiens) (P27361 whole entry): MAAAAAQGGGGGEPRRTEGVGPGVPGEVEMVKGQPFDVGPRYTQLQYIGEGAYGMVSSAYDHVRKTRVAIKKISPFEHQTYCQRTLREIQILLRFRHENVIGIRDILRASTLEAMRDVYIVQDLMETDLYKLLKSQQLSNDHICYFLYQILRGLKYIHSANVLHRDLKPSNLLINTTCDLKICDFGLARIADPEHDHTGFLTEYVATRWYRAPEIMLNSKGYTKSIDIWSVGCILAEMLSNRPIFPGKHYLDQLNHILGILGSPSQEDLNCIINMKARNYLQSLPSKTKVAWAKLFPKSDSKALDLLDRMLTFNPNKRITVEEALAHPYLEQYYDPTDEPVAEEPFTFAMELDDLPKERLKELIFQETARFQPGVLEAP
Chain of SRSF protein kinase 1 (Homo sapiens) (Q96SB4 whole entry): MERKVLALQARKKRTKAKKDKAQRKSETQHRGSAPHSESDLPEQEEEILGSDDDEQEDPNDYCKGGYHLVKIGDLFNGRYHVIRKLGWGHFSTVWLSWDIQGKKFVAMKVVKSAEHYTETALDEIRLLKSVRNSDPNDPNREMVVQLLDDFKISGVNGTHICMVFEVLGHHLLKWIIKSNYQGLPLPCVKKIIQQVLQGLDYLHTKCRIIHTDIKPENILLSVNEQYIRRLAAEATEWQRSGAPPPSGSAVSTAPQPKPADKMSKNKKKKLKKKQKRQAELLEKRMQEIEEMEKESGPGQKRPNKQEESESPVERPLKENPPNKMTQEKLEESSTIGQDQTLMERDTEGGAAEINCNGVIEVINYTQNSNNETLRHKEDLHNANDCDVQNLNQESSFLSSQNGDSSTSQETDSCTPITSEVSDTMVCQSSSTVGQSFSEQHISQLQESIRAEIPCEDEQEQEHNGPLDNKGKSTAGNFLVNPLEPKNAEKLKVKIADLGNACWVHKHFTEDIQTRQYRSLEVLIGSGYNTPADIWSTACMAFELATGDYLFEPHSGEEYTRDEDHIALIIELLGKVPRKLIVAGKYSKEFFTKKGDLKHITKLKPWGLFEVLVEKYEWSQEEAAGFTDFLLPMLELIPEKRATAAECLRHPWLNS
Chain of Mitogen-activated protein kinase 11 (Homo sapiens) (Q15759 whole entry): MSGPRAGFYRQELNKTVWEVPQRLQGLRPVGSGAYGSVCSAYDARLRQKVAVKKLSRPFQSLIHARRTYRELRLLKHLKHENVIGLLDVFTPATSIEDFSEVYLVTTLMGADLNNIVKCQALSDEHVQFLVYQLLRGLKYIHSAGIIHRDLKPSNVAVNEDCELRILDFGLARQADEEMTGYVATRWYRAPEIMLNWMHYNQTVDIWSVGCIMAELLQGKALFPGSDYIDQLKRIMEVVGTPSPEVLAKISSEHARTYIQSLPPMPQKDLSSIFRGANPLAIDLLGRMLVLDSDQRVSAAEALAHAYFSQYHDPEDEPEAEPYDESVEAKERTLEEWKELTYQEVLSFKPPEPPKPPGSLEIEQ

Turning to `Nc1nonc1-c1nc2cnccc2n1C1CCCCC1`, the inhibition (as a rule, the change of the read-out against control, counted positive when it falls) in [1] is 2.55%; in assay [2], -1.48%; in assay [3], -1.01%; in [4], -0.43%; in assay [5], -3.77%; in assay [6], -1.77%. The inhibition in [7] is 0.28%; in assay [8], -3.11%; in assay [9], 1.87%; in [10], -0.65%; in [11], 0.39%; in assay [12], 1%. In addition, the inhibition in assay [13] is -0.52%; in assay [14], -2.06%; in [15], -3.54%; in assay [16], -1.65%; in [17] it was 0.74%; in assay [18], 4.2%. In addition, the inhibition in assay [19] was -2.26%; in assay [20], 0%.

On to `CCn1c(-c2nonc2N)nc2c(C#CCN)ncc(OCCCN)c21`, for which the inhibition was -0.18% in [1]; -0.3% in assay [2]; 3.44% in assay [3]; 2.31% in [4]; -5.03% in [5]; -2.25% in assay [6]. For the same compound, the inhibition in assay [7] was 0.63%; in [8] it was 2.51%; in [9] it was -4.32%; in assay [10], -2.6%; in assay [11], -2.79%; in assay [12] it was 2.33%. The inhibition in assay [13] was 7.14%; in assay [14] it was -0.54%; in [15], -3.54%; in [16] it was -2.56%; in [17] it was -5.7%; in [18], 1.34%. Besides, the inhibition in assay [19] was -2.08%; in [20], 0.33%.

Take `Fc1ccc(-c2ncn(C3CCNCC3)c2-c2ccnc(Oc3ccccc3)n2)cc1`: the inhibition in assay [1] is 3.04%; in assay [2], -3.7%; in assay [3], -2.18%; in [12], -1.48%; in assay [13], -1.61%; in assay [14] it was 1.53%. Moreover, the inhibition turned out to be 0.06% in assay [15]; 0.6% in [16]; 1.12% in [17]; 0.91% in assay [18]; 2.57% in [19]; 1.45% in assay [20].

Regarding `CCn1c(-c2nonc2N)nc2c(C#CC(C)(C)O)ncc(OCC3CCNCC3)c21`, the inhibition in assay [1] was 6.52%; in assay [2], -0.11%; in assay [3], 3.41%; in [4] it was -0.04%; in assay [5] it was 5.69%; in assay [6] it was 3.7%. The inhibition in assay [7] was 4.04%; in assay [8], 1.99%; in assay [9], 2.26%; in assay [10], 1.19%; in [11] it was 1.7%; in assay [12], -0.7%. Besides, the inhibition is 1.81% in [13]; 1.65% in [14]; 19.5% in assay [15]; -0.08% in assay [16]; -0.9% in [17]; 4.18% in assay [18]. Further, the results for the inhibition in assay [19] and in assay [20] were -3.56% and 0%, respectively.

Take `CCn1c(-c2nonc2N)nc2c(C#CC(C)(C)O)ncc(OC[C@@H]3CCCN3)c21`: the inhibition in assay [1] is 2.32%; in assay [2], -2.22%; in [3], -4.41%; in [4], 0.34%; in assay [5], 0.75%; in assay [6], 1.96%. The inhibition was 1.41% in assay [7]; 0.68% in assay [8]; -1.56% in assay [9]; 0.36% in assay [10]; 0.35% in assay [11]; -1.57% in assay [12]. Further, the inhibition in [13] was -2.53%; in assay [14] it was -0.15%; in [15] it was 0.24%; in assay [16], 0.06%; in [17], 0.22%; in [18], 0.05%. Also, the inhibition in assay [19] was 1.54%; in [20] it was -0.8%.

For `COc1cccc(COc2cc(-n3cnc4ccccc43)sc2C(N)=O)c1`, the inhibition in [1] was 3%; in assay [2], -1.99%; in [3], -1.01%; in [4], 1.67%; in assay [5], 8.88%; in assay [6], 1.92%. For the same compound, the inhibition in [7] was 4.36%; in [8], -0.06%; in assay [9], -2.46%; in [10] it was -0.12%; in assay [11], -0.04%; in assay [12], -3.25%. The inhibition in [13] was -2.74%; in assay [14], 0.82%; in assay [15] it was 1.56%; in assay [16], 1.62%; in assay [17] it was 3.63%; in assay [18] it was 1.38%. The inhibition was -0.71% in [19] and 2.22% in [20].

Take `COc1cc2c(cc1Nc1nc(Nc3ccsc3C(N)=O)c3cc[nH]c3n1)N(C(=O)CN(C)C)CCC2`: the inhibition in assay [1] is 1.75%; in [2] it was -1.49%; in assay [3] it was -0.38%; in [6], 2.67%; in [7], 6.9%; in [8], 1.18%. For the same compound, the inhibition in assay [9] was 0.18%; in [10], 2.28%; in [11], 3.18%; in [12], -1.65%; in [13], -0.66%; in assay [14], -0.16%. For the same compound, the inhibition in assay [15] was -1%; in [16] it was 0.01%; in assay [17], -0.22%; in assay [18] it was -1.18%; in assay [19] it was -3.17%; in assay [20] it was 1.85%.
